Mdm2-MdmX inh = inhibitors of human Mdm2-MdmX association, primary screen, cell-based, luminescence, split luciferase, SaOS-2, uHTS. Protein Mdm4 (Homo sapiens) + E3 ubiquitin-protein ligase Mdm2 (Homo sapiens), …. inhibition, % at 8 µM. AID 485346, 2010. 330,000 compounds, 3% hits. SaOS-2 split-luciferase Mdm2/MdmX complementation;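 active = inhibition of at least 50% at 8 µM in the primary screen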
Jurkat NFkB inh = inhibitors of induced NF-kB luciferase reporter, primary screen, TCR NF-kB activation inhibitor project, cell-based, luminescence, uHTS. Jurkat, PMA/ionomycin-induced NF-kB luciferase reporter. inhibition, % at 4 µM. 330,000 compounds, 0.53% hits. AID 435003, 2010; in the data active = inhibition above about 50%
NTR1 ag = agonists of human NTR1, primary screen, imaging, U2OS cells, beta-arrestin-GFP, high content. Neurotensin receptor type 1 (Homo sapiens), P30989. NTR1-U2OS beta-arrestin-GFP spot imaging, agonist mode. activation, % at 20 µM. 330,000 compounds, 0.17% hits;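 active = activation at or above 40% of the spot to cytoplasm intensity ratio, with at least 20 cells analyzed; inconclusive = wells under 20 cells, flagged as cytotoxic or low count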
Target sequence (P30989 whole entry, looked up): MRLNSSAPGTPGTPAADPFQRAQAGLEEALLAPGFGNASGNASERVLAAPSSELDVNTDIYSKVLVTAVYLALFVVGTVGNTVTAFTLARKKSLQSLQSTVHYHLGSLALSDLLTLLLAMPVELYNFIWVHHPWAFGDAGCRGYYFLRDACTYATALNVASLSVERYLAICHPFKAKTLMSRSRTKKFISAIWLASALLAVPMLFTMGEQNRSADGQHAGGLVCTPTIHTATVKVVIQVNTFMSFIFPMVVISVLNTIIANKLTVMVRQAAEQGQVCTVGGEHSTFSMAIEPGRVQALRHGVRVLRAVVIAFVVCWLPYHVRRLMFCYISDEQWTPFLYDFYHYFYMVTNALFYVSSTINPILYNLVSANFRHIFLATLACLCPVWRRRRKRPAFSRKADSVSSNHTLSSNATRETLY
Beta cell apopt = inhibitors of cytokine-induced beta cell apoptosis, primary screen, luminescence; AID 435005, 2010; 300,000 compounds, 0.8% hits; INS-1E cytokine-induced death, ATP luminescence, 48 h; percent of positive-control rescue, neutral wells zero; protection from apoptosis, % (no concentration beside the values);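 active = Every replicate reaches about 75%, or at least half do and their mean reaches it too, limit read from the data; inconclusive = At least half of replicates reach the limit but their mean does not; inactive = Under half of replicates reach the limit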;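 note: higher means more ATP so stronger rescue from cytokine killing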
697 NFkB inh = inhibitors of PMA/ionomycin-induced NF-kB reporter, 697 cells, primary screen, B-cell NF-kB inhibitor project, cell-based, luminescence, uHTS. 697 B-cell NF-kB luciferase reporter, 16 h. inhibition, % at 4 µM. 330,000 compounds, 0.33% hits; in the data active = inhibition above about 35%
A1 inh = caspase 3/7 activation in MEF A1-2A-BIM cells, primary screen, A1 inhibitor project, cell-based, luminescence, HTS | 330,000 compounds, 0.066% hits | caspase activation, % (concentration not given with the values) | Caspase-Glo 3/7 luminescence, 3 h; percent of clofoctol response, vehicle zero | AID 2462, 2010;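 active = over half of replicate activation scores above 10%, or exactly half above 10 with the replicate mean above 10; inconclusive = replicate mean below 10 yet half the replicates above 10; inactive = over half of replicates below 10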
Mdm2-MdmX conf = Mdm2-MdmX complex disruptors, retested hits, confirmation, luminescence, single concentration; shares compounds with Mdm2-MdmX inh; Mdm2-MdmX binding, luminescent assay; AID 489028, 2010; inhibition, % at 8 µM; 10,000 compounds, 55% hits; in the data active = inhibition above about 40%
Full FLuc ctr = full-length luciferase signal inhibition, confirmation, counter-screen for Mdm2/MdmX interaction inhibitor project, cell-based, single concentration, SaOS-2 | shares compounds with Mdm2-MdmX inh | SaOS-2 full-length luciferase counterscreen, luminescence | inhibition, % at 8 µM | 6,200 compounds, 77% hits;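 active = mean inhibition at 8 µM reaching about 37%, which flags the compound as non-specific, limit read from the data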;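 note: p53-null SaOS-2 cells with luciferase driven by a doxycycline-inducible promoter; compound on cells about two nights before reading with doxycycline added after day one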
Of the large screens only hits and unclear results are named; the others gave an inactive call (follow-up assays come after a bar, where shown); ! = not confirmed by another sample. This is a sample that favours compounds with a hit; in the whole collection about 3.8% have one here.

CNCCCC12CCC(c3ccccc31)c1ccccc12	Mdm2-MdmX inh 59.3! | Mdm2-MdmX conf inactive
Cc1ccc(NC(=O)CCC(=O)N/N=C/c2ccccc2O)cc1	none
Cc1ccc(NC(=O)c2ccccc2)cc1	none
O=C(Oc1c(CN2CCOCC2)cc(Cl)c2cccnc12)c1ccc(F)cc1	Mdm2-MdmX inh 52.0, Beta cell apopt 83.4 | Mdm2-MdmX conf 48.8 | Full FLuc ctr 42.2
Cc1c(C(=O)NC2CCN(Cc3ccccc3)C2)oc2c(Cl)cccc12 (centres undefined)	none
CCCCCCCNC(=O)C1(CC2CC(c3ccccc3)=NO2)CCNCC1 (centres undefined)	Mdm2-MdmX inh 53.9 | Mdm2-MdmX conf inactive
O=S(=O)(Nc1nc2ccccc2nc1Nc1ccc2c(c1)OCO2)c1ccc(F)cc1	Mdm2-MdmX inh 50.1 | Mdm2-MdmX conf inactive
O=c1[nH]c(-c2ccccc2)ncc1Oc1ccccc1	none
CCc1ccc(Nc2n[n+](-c3ccccc3)c(-c3ccc(N(CC)CC)cc3)s2)cc1	Mdm2-MdmX inh 87.2, Beta cell apopt 108.3 | Mdm2-MdmX conf 52.8 | Full FLuc ctr 44.0
CC(=O)c1ccc(N2CCN(C(=O)c3noc4c3CSc3ccccc3-4)CC2)cc1	Mdm2-MdmX inh 51 | Mdm2-MdmX conf inactive
CCOc1ccc2c(c1)C(C)=CC(C)(C)N2S(=O)(=O)c1ccc(F)cc1	Mdm2-MdmX inh 51 (no result: Beta cell apopt) | Mdm2-MdmX conf 53 | Full FLuc ctr 49
COc1ccc(CCCC(=O)NCc2ccccc2)cc1C	Mdm2-MdmX inh 53 | Mdm2-MdmX conf 48 | Full FLuc ctr 71
O=C(NC1CCCc2c1cnn2-c1ccc(F)cc1F)c1ccccc1N1CCOCC1 (centres undefined)	none
CCOC(=O)[C@@H]1[C@H]2COc3ccccc3[C@@H]2N2C(=O)N(c3ccc(Br)cc3)C(=O)[C@]12C	none
COC(=O)[C@H](C(C)C)N(Cc1ccccc1)S(=O)(=O)CCNC1CCCC1	none (no result: Jurkat NFkB inh, Beta cell apopt, A1 inh)
FC(F)(F)Oc1ccc(NC(=S)Nc2ccc(OC(F)(F)F)cc2)cc1	Mdm2-MdmX inh 79 (no result: Beta cell apopt) | Mdm2-MdmX conf inactive
COc1cc(NC(=O)c2cccs2)c(OC)cc1NC(=O)Nc1ccc(F)cc1	none
CCn1c(=O)c2cc(C(=O)NCCCOC)sc2c2ccccc21	Mdm2-MdmX inh 64 | Mdm2-MdmX conf 49 | Full FLuc ctr 103
O=C(N/N=C/c1cc(Br)ccc1O)c1ccccc1Cl	Mdm2-MdmX inh 66 | Mdm2-MdmX conf 69 | Full FLuc ctr inactive
CCC(=O)Nc1cccc(-c2cc3ccccc3oc2=O)c1	none
COc1cc(-c2nc(-c3ccccc3)c(-c3cc([N+](=O)[O-])ccc3C)[nH]2)cc(OC)c1OC	Mdm2-MdmX inh 69 | Mdm2-MdmX conf inactive
Cc1ccc(S(=O)(=O)N2[C@@H](c3ccc(Br)cc3)C(C(=O)O)=CC[C@H]2c2ccc3c(c2)OCO3)cc1	none (no result: Beta cell apopt, A1 inh)
C=CCn1c(C)nc2c(cnn2-c2ccccc2)c1=O	none
Cc1cc(NC(=O)c2sccc2C)n(-c2nc3ccccc3[nH]2)n1	Mdm2-MdmX inh 59 (no result: Beta cell apopt) | Mdm2-MdmX conf inactive
N#CCCN1CCN(Cc2ccccc2)CCC1=O	none
COc1ccc(CN(C(=O)CNC(=O)c2ccco2)C(C(=O)NCC2CCCO2)c2ccc(OC)c(OC)c2)cc1 (centres undefined)	none
Cc1csc(Nc2nc(N)c(C(=O)Nc3cc(Cl)ccc3F)o2)n1	Mdm2-MdmX inh 55.0 | Mdm2-MdmX conf inactive
CCCCN(CC)C(=O)c1oc2ccc(S(=O)(=O)N3CCCC3)cc2c1C	none

Assay outcomes as filed in PubChem BioAssay.
